# Compound activity as filed in PubChem BioAssay.
# ATXN viability = cell viability loss in ATXN counter-screen | Potency, µM (doses to about 56.7 µM), usual class: cytotoxic | S2 cells (HEK-293 line with an ATXN2-luciferase reporter) viability, CellTiter-Fluor protease fluorescence, 24 h | 400,000 compounds, 0.49% hits; note: nearly all actives have a fitted effect of over 40% in size
# DT40 TDP1 CPT = DT40-hTDP1 cell growth loss with CPT; chicken DT40 Tdp1-/-;hTDP1 cells + 20 nM CPT, ATP luminescence, 48 h; Potency, µM (top dose mostly 46.2 µM), for inactives: at the top dose activity change, negative = growth inhibition, most hits filed as inhibitors; 420,000 compounds, 12% hits; note: % is set by controls: 0 for no effect and ±100 for the full control effect; nearly all actives have a fitted effect of over 55% in size
#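 Chicken DT40 Tdp1-/- cells complemented with human TDP1, 400 cells/well, exposed to compounds plus 20 nM camptothecin for at least 48 h at 37 C; viability read as ATP content by CellTiter-Glo luminescence.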
# TGFb SMAD3 inh = inhibitors of TGF-b signaling | HepG2 CAGA-GFP TGF-b/SMAD3 reporter, GFP fluorescence, 18 h; TGF-beta stimulated, 500 pg/mL final | Potency, µM (titrated, usually from 46.1 µM), without a hit: at the top dose activity, negative = inhibition, usual class: inhibitors | 410,000 compounds, 1.2% hits; note: % is set by controls: 0 for no effect and ±100 for the full control effect; nearly all actives have a fitted effect of over 65% in size
#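 Smad-responsive CAGA-GFP expression was quantified in HEPG2 cells exposed to compounds and 500 pg/mL final TGF-beta for 18 h at 37 degrees C; unstimulated wells defined full inhibition.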
# TDP1 cell noCPT = qHTS for Inhibitors of human tyrosyl-DNA phosphodiesterase 1 (TDP1): qHTS in cells in absence of CPT; DT40 Tdp1-/- hTDP1 cells, no CPT, ATP luminescence, 48 h; Potency, µM (series often up to 46.2 µM), inactives show at the highest dose activity change, negative = growth inhibition, most hits filed as inhibitors; 420,000 compounds, 15% hits; AID 686978, 2013; note: % is set by controls: 0 for no effect and ±100 for the full control effect; nearly all actives have a fitted effect of over 55% in size
#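 DT40 Tdp1-/-;hTDP1 cells, no CPT (DMSO vehicle only), 400 cells/well; compounds pin-transferred; ≥48 hr, 37 °C; CellTiter-Glo 30 min RT dark, luminescence read.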
# HepG2 tox = kills HepG2 cells in TGF-b inhibitor counter-screen. HepG2 CAGA-GFP viability, ATP luminescence, 18 h. Potency, µM (highest dose often 46.1 µM), for the others: at the top dose activity change, negative = cytotoxicity, most hits filed as cytotoxic. 410,000 compounds, 0.76% hits
#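 CellTiter-Glo luminescence gave cytotoxicity after 18 hours at 37 degrees C. The cells were HepG2 CAGA-GFP in 1% FBS DMEM, stimulated with 500 pg/mL TGF-beta after compound addition. %Activity was normalised to no-cell wells (complete cell-killing) and DMSO (no toxicity), and curves were fitted and classified.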
# ATXN2 expr inh = ATXN2 expression inhibition; HEK-293 ATXN2-luciferase reporter, luminescence, 24 h; Potency, µM (highest dose often 57 µM), for the others: at the highest dose activity change, negative = inhibition, most hits filed as inhibitors; 360,000 compounds, 0.72% hits; AID 1745845; note: % is set by controls: 0 for no effect and ±100 for the full control effect; nearly all actives have a fitted effect of over 55% in size
#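 qHTS (up to 57 uM final) was run with 24 h compound exposure of reporter cells at 37 °C. Each well was multiplexed: SteadyGlo luminescence measured ATXN2-luciferase expression after a fluorogenic Gly-Phe-AFC viability readout (25 uM final).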
# The depositor's hits bear a star; i = inactive; ? = inconclusive; · = not tested or not shown; [ ] = another dose, or the depositor's remark. Hits are enriched below; roughly 17% of the tested compounds scored in any of these assays. Calls come from the whole dose curve; as a rule, active = well fitted curve in the direction sought with a large enough effect; inconclusive = small, poorly fitted or top-dose-only effect, or another doubt; inactive = no such curve, though single readings can be large; an effect the other way counts as inactive or inconclusive. Potency is the fitted concentration of half-maximal effect.
SMILES,ATXN viability,DT40 TDP1 CPT,TGFb SMAD3 inh,TDP1 cell noCPT,HepG2 tox,ATXN2 expr inh
Cc1nc2ccccc2nc(C)c1=NOCC(=O)N(c1ccccc1)C(C)C,i,?,-12%,18µM*,-6%,16%
COc1cccc(NC(=O)C2(C)CCN2C(=O)Cc2ccc(-c3ccccc3)cc2)c1 (centres undefined),i,?,-1%,15µM*,3%,?
CC(/C=C/c1ccccc1)=N\NC(=S)NC(C)C,i,10µM*,?,10µM*,-19%,-8%
COc1ccc2nc(Nc3nc(CSc4nnnn4-c4ccccc4)cc(=O)[nH]3)nc(C)c2c1,i,?,-30%,?,-20%,?
CCCCc1nn2c(=O)cc(COC(=O)C(C)Oc3ccccc3)nc2s1 (centres undefined),i,-4%,-18%,-4%,-58%,-13%
CCC(Sc1nc2ccccc2c(=O)[nH]1)C(=O)Nc1ccc(C(C)=O)cc1 (centres undefined),i,-26%,58%,?,3%,38%[11.3 µM]
CCc1c(C(C)S(=O)(=O)c2ccc(C)cc2)[nH]c(=O)n1-c1ccc(C)cc1 (centres undefined),i,?,-17%,29µM*,-32%,-1%
Cc1ccc(-c2cc(C(=O)N/N=C/c3ccccc3)n[nH]2)o1,i,-16%,-4%,?,-23%,7%
COc1ccc(-c2cc(C(F)F)n3ncc(C(=O)Nc4ccc(C(=O)N5CCOCC5)cc4)c3n2)cc1,i,10µM*,-13%,3.3µM*,-20%,-18%
O=c1[nH]cnc2c([N+](=O)[O-])cccc12,i,-18%,0%,2%,-9%,-9%
COc1ccccc1CCNC(=O)c1ccc2c(c1)c(C)c(C)n2C,·,7.3µM*,?,7.3µM*,-31%,·
CC(NC(=O)CS(=O)(=O)c1ccccc1)c1ccccc1 (centres undefined),i,-2%,1%,0%,4%,3%
CCC1(c2ccccc2)NC(=S)N(c2cccc(C)c2C)N1 (centres undefined),i,?,20%,?,-7%,-1%
CCn1cc(C(=O)N[C@@H](C)C(=O)NCCCN2CCOCC2)c(=O)c2cc3c(cc21)OCO3,i,-1%,0%,0%,1%,39%
O=C(CCCCCn1c(=S)[nH]c2cc3c(cc2c1=O)OCO3)N1CCN(c2ccccc2)CC1,i,?,3%,-11%,0%,4%
COc1ccc(C2/C=C\CN(C(=O)c3ccc(C)cc3)C(C)C(=O)N2Cc2ccc(F)cc2)cc1 (centres undefined),·,·,?,·,1%,·
COc1ccc(CCNC(=O)CSc2nnc(-c3ccc(C)cc3)c(-c3ccc(C)cc3)n2)cc1OC,i,?,-10%,16µM*,-35%,6%
COc1cccc(-c2nc(CS(=O)(=O)CC(=O)Nc3c(C)cc(C)cc3C)c(C)o2)c1,·,18µM*,10µM*,23µM*,-79%,·
COc1ccc(CN(C)CC(=O)Nc2cccc(S(=O)(=O)N(C)c3ccccc3)c2)c(OC)c1,?,?,-15%,?,-33%,-18%
COc1ccccc1/C=C/C(=O)OCC(=O)N1CCc2ccccc21,i,7%,-1%,3%,-15%,11%
COc1ccc(NC(=O)N(C)[C@H]2C[C@H]3c4[nH]c5ccc(-c6ccc(OC)cc6)cc5c4CCN3C(=O)[C@H]2[C@H](C)O)cc1,?,18µM*,?,13µM*,-41%,?
CC1CN(C(=O)COC(=O)Cc2ccc(Cl)cc2)CC(C)O1 (centres undefined),i,-17%,6%,20%,7%,8%
CC(OC(=O)c1cnccn1)C(=O)Nc1nc(-c2cccc([N+](=O)[O-])c2)cs1 (centres undefined),i,?,-9%,?,-6%,·
COc1cccc(N2CCN(C(=O)c3ccc(CS(=O)c4cccc(Cl)c4)o3)CC2)c1 (centres undefined),·,0.52µM*,?,0.52µM*,-2%,·
COc1ccc(N/C=C2\CCc3ccccc3C2=O)cc1,i,?,-30%,?,11µM*,-55%
SMILES,ATXN viability,DT40 TDP1 CPT,TGFb SMAD3 inh,TDP1 cell noCPT,HepG2 tox,ATXN2 expr inh
CCC(c1nnnn1Cc1ccccc1)N(Cc1ccco1)Cc1cc2cc(OC)ccc2[nH]c1=O (centres undefined),?,16µM*,0%,21µM*,4%,-19%
CN(C1CCCCC1)S(=O)(=O)c1ccc(C(=O)N2CCN(c3nc4ccccc4s3)CC2)cc1,i,23µM*,-16%,15µM*,7%,-17%
CCOC(=O)[C@]12CCC=C1N(CCC1=CCCCC1)C(=O)[C@H](CC(=O)N1CCCC1)C2,i,23µM*,·,?,·,-12%
CCCCNC(=O)COC(=O)c1c2c(nc3ccccc13)/C(=C\c1cccs1)CC2,·,?,?,?,-19%,2%
O=C(Cc1ccccc1)NCC(=O)OCC(=O)c1ccc2ccccc2c1,·,-14%,-1%,-20%,-18%,·
CN(CCCNC(=O)c1ccccc1F)CCCNC(=O)c1ccccc1F,i,7%,5%,3%,-35%,·
COc1ccccc1-n1cc(CN2CCOc3ccc(CN4C[C@@H](C)O[C@@H](C)C4)cc3C2)cn1,i,-11%[9.04 µM],·,?,·,·
CCCNC(=S)Nc1ccc(Oc2ccccc2)cc1,i,?,-3%,16µM*,-33%,5%
Cc1ccc(-n2[nH]c(C)c(C=Nc3ccc4[nH]c(=O)[nH]c4c3)c2=O)cc1,i,16µM*,?,16µM*,13µM*,-9%
OCC1(Cc2ccccc2)CCCN(Cc2ccc3c(c2)OCCO3)C1 (centres undefined),i,-10%,-1%,-4%,0%,-8%
CCOC(=O)N1CCN(S(=O)(=O)c2ccc(OCC)c3ccccc23)CC1,i,16µM*,?,23µM*,-22%,-8%
CCC(=O)Nc1cccc(C(=O)c2ccc(C)c(C)c2)c1,i,-29%,-2%,21µM*,-19%,-2%
O=C(NCc1cccnc1)c1[nH]c(C(F)(F)F)nc1-c1ccccc1,i,-3%,-8%,10%,-2%,3%
COc1ccc2nc(Nc3nc(C)c(C(C)=O)s3)sc2c1,i,?,?,16µM*,-26%,-38%
COc1ccc(C(CCNCc2ccc(OC)c(OC)c2)c2ccc(F)cc2)cc1 (centres undefined),i,4%,0%,-7%,-24%,-1%
O=C(Oc1cccc2c(O)cccc12)c1ccco1,i,21µM*,2%,12µM*,6%,2%
Cc1ccc(S(=O)(=O)N2CCC(=O)N(CCOCc3ccc(Cl)cc3)CC2)cc1,i,12µM*,?,16µM*,-24%,-22%
CC(=O)Nc1ccc(S(=O)(=O)Nc2cc(S(=O)(=O)N3CCCCC3)ccc2O)cc1,i,10%,17%,-22%,14%,2%
